Laboratory results: PubChem BioAssay (NCI)
Compounds without any hit were thinned out: in the full panel of roughly 83,000, 20% have a hit.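 Negative percent growth values reflect cell death: -40 means 40% of the cells present at the start died, and -100 means all died.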 Values without a mark were called inactive. Calls of active or inactive are those of the source. Rule for the calls: active = growth percent below 10; inactive = the rest.

Key:
Assay in all cases: NCI-60 one-dose screen, 48 h (100 = growth as untreated, 0 = no growth, -100 = all killed)
Settings in all cases: 10 µM unless noted
NCI-H23 lung = test system: NCI-H23 lung
NCI-H226 lung = test system: NCI-H226 lung
NCI-H322M lung = test system: NCI-H322M lung
HOP-62 NSCLC = test system: HOP-62 NSCLC
NCI-H460 lung = test system: NCI-H460 lung
NCI-H522 lung = test system: NCI-H522 lung
A549/ATCC NSCLC = test system: A549/ATCC NSCLC
786-0 renal = test system: 786-0 renal
COLO 205 colon = test system: COLO 205 colon
DU-145 prostate = test system: DU-145 prostate
K-562 leukemia = test system: K-562 leukemia
MALME-3M melanoma = test system: MALME-3M melanoma
MDA-MB-231 breast = test system: MDA-MB-231 breast
RXF 393 renal = test system: RXF 393 renal
SF-268 CNS = test system: SF-268 CNS
SF-295 CNS = test system: SF-295 CNS
SF-539 CNS = test system: SF-539 CNS
UACC-257 melanoma = test system: UACC-257 melanoma
M14 melanoma = test system: M14 melanoma

Compound	growth (NCI-H23 lung)	growth (NCI-H226 lung)	growth (NCI-H322M lung)	growth (HOP-62 NSCLC)	growth (NCI-H460 lung)	growth (NCI-H522 lung)	growth (A549/ATCC NSCLC)	growth (786-0 renal)	growth (COLO 205 colon)	growth (DU-145 prostate)	growth (K-562 leukemia)	growth (MALME-3M melanoma)	growth (MDA-MB-231 breast)	growth (RXF 393 renal)	growth (SF-268 CNS)	growth (SF-295 CNS)	growth (SF-539 CNS)	growth (UACC-257 melanoma)	growth (M14 melanoma)
O=C1CCCc2cc(OCC(=O)N3CCCCC3)ccc2N1	105%	101%	116%	105%	115%	108%	113%	116%	117%	122%	106%	102%	105%	110%	108%	99%	101%	111%	116%
Cc1ccc([C@H]2C(C(=O)c3ccc(Cl)cc3)C3(N[C@@H]2c2ccccc2)C(=O)Nc2ccccc23)cc1 (stereo partly drawn)	44.1%	45.5%	55.4%	44%	45.8%	12.9%	25.9%	33.4%	19.2%	80.2%	11.8%	20.5%	27.2%	19%	61.1%	42.6%	83.9%	26.9%	28.7%
Cc1ccc(S(=O)(=O)c2nc(S(=O)(=O)c3ccc(C)cc3)c(N3CCN(C)CC3)s2)cc1	56%	67.3%	67.3%	99.9%	40.1%	15.2%	59.5%	47.5%	78%	52.6%	15.7%	73.5%	84.4%	30.3%	78.7%	102%	57.5%	85.8%	74%
CCCSc1nc(Nc2ccc(S(N)(=O)=O)cc2)c(C#N)c(-c2ccc(Cl)cc2)n1	31.4%	-2.08% (active)	21.9%	-2.6% (active)	28.6%	16.6%	16.3%	-69.7% (active)	46.8%	58.7%	7.3% (active)	-4.55% (active)	-55.6% (active)	-43.4% (active)	66%	1.43% (active)	-4.39% (active)	54.8%	18.8%
COc1ccc(-c2ccc(SCC(=O)Nc3ccc(S(N)(=O)=O)cc3Br)nn2)cc1	77.4%	52.9%	84.5%	-9.99% (active)	70.2%	37.2%	64.4%	33.8%	115%	72%	101%	89.4%	85.1%	89.2%	17.9%	60.2%	42.9%	87.9%	101%
O=c1[nH]c(=O)c2c(-c3cc4ccccc4oc3=O)ccnc2[nH]1	61.3%	74.8%	97%	26.4%	88.8%	68.5%	91.9%	43.9%	108%	88%	106%	64%	64.9%	69.5%	79.6%	3.14% (active)	70.2%	103%	91.4%
COc1c(F)ccc(C(=O)Nc2ccc3nc(NC(=O)C4CCCN(S(=O)(=O)C5CC5)C4)sc3c2)c1F (stereo not drawn)	31.5%	34.8%	65.2%	68.4%	48.5%	40.7%	54%	31.1%	32.4%	66.8%	20.5%	43.5%	46.7%	-4.35% (active)	76.2%	18.1%	37.6%	20.9%	50.3%
Cc1nc(Nc2ccccn2)sc1C(=O)CC(SCC(=O)Nc1ccc(Cl)cc1)c1ccccc1F (stereo not drawn)	-0.749% (active)	48%	19.6%	10.1%	6.78% (active)	-12.8% (active)	6.38% (active)	10.9%	-49.7% (active)	-35.3% (active)	11.8%	27.5%	-40.1% (active)	1.73% (active)	22.4%	2% (active)	-58.4% (active)	36.9%	1.45% (active)
C=C1CC[C@@H]2[C@]3(C)COC(c4cn[nH]c4-c4ccc(Br)cc4)O[C@@H]3CC[C@@]2(C)[C@@H]1C/C=C1/C(=O)OCC1O (stereo partly drawn)	-86.1% (active)	-83.3% (active)	32%	-46.1% (active)	-82.3% (active)	-57.5% (active)	-30.5% (active)	-95.5% (active)	-54.6% (active)	-78.6% (active)	7.76% (active)	-70.7% (active)	-65.8% (active)	-89.1% (active)	-13.3% (active)	-65.6% (active)	-94.4% (active)	-71.4% (active)	-69.5% (active)
O=C(NN1C(=O)/C(=C/C=C/c2ccc([N+](=O)[O-])o2)SC1=S)c1ccccc1O	-86.1% (active)	-71.2% (active)	-63% (active)	-53.5% (active)	-55.7% (active)	-90.7% (active)	-58.2% (active)	-89.5% (active)	-82.1% (active)	-100% (active)	7.19% (active)	-95% (active)	-93.1% (active)	-94.5% (active)	-81.4% (active)	-48.2% (active)	-100% (active)	-85% (active)	-81.3% (active)
CC(C)C(C(=O)O)n1c(O)c(/C=C2/C=c3cc4c(cc3=NC2=O)OCO4)sc1=S (stereo not drawn)	98.4%	101%	103%	115%	114%	99.4%	110%	105%	115%	115%	109%	98.4%	99.2%	116%	111%	102%	104%	107%	103%
O=C(C1=CNC(=S)NC1c1ccc(O)cc1)c1cc2ccccc2oc1=O (stereo not drawn)	102%	95.7%	106%	91.4%	108%	90%	101%	109%	102%	110%	90.9%	108%	105%	109%	97.5%	98.8%	91.9%	107%	96.4%
C=C1CCC2C3(C)COC(c4ccccc4)OC3CCC2(C)C1CC(NCc1ccccc1)C1=CCOC1=O (stereo not drawn)	80.8%	63.6%	90.8%	85.1%	97%	77.6%	75.9%	79.3%	88.3%	98.7%	58.8%	92.4%	71.5%	78.5%	82.4%	72%	89.2%	71.7%	76%
CN(C)c1nc(NCCNS(=O)(=O)c2ccc(C3=Nc4c(N)nc(N)nc4NC(c4ccc(C(F)(F)F)cc4)C3)cc2)nc(Nc2ccc(F)cc2)n1 (stereo not drawn)	31.5%	24.3%	46.7%	56.1%	-7.38% (active)	5.71% (active)	45.8%	-35.4% (active)	-83.5% (active)	26.9%	1.59% (active)	-36.8% (active)	-37.4% (active)	-11.9% (active)	28%	20.8%	-65.4% (active)	43%	7.55% (active)
O=c1oc2ccccc2cc1-c1csc(N2N=C(c3ccccc3)CC2c2ccc(N3CCOCC3)cc2)n1 (stereo not drawn)	95.9%	94.6%	120%	106%	107%	101%	114%	118%	118%	113%	107%	116%	90.3%	112%	127%	105%	100%	119%	103%
CC(C)CCNC(=O)N/C(N)=N/c1nc2ccccc2s1	46.9%	52.1%	83.1%	73.6%	66.5%	54.2%	64.6%	80.9%	103%	66.4%	28.7%	77.1%	–	74.7%	72%	45.3%	56.8%	35.5%	79.6%
